From PubChem BioAssay AID1159580 (chemical genetic matrix, 2015)
Values joined by “and” are separate entries in the source; they are usually repeats but may differ in a detail not shown here. Equal values may be shown once. About 2,000 (36%) of roughly 5,500 compounds were called active. Another 18% or so got no clear call; they are omitted. Rule as the data show it: active = normalized growth mostly below about 0.91 (no sharp cut-off); inconclusive = no clear call, values can overlap the other calls; inactive = mostly above about 0.92. The list shows a part of the results.

Assay: chemical genetic growth profiling, strain panel (AID 1159580);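 also: tested at 20 µM; growth read once vehicle control cultures reached saturation at 30 °C; 1 = growth at the plate median or of vehicle wells; lower values mean less growth of the strain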
Details: S. cerevisiae deletion strains, growth OD

Measured: normalized growth

CC(N)C(=O)OC(C)(C)Cc1ccc(Cl)cc1 (stereo unspecified)
inactive: locus YAL013W, strain DEP1, active compounds read low 0.986 and 1.01 | locus YAL021C, strain ccr4, active compounds read low 1.03 | locus YAL026C, strain drs2, active compounds read low 1.03 | locus YAL030W, strain snc1, active compounds read low 1.01 | locus YAL040C, strain CLN3, active compounds read low 1 | locus YBL061C, strain skt5, active compounds read low 1.02 | locus YBR009C, strain hhf1, active compounds read low 1.06 | locus YBR021W, strain FUR4, active compounds read low 0.943 | locus YBR023C, strain chs3, active compounds read low 1.02 | locus YBR171W, strain sec66, active compounds read low 1.02 | locus YBR229C, strain ROT2, active compounds read low 0.957 | locus YBR231C, strain swc5, active compounds read low 1.01 | locus YBR279W, strain paf1, active compounds read low 1.01 | locus YCL011C, strain gbp2, active compounds read low 1.01 | locus YCL016C, strain dcc1, active compounds read low 1.01 | locus YCL029C, strain bik1, active compounds read low 0.987 | locus YCL061C, strain MRC1 (second series), active compounds read low 0.995 | locus YCL061C, strain MRC1, active compounds read low 1.02 | locus YCL069W, strain vba3, active compounds read low 1.01 | locus YCR088W, strain abp1, active compounds read low 1.01 | locus YDL005C, strain med2, active compounds read low 1.03 | locus YDL035C, strain GPR1, active compounds read low 0.98 | locus YDL040C, strain nat1, active compounds read low 1 | locus YDL074C, strain BRE1, active compounds read low 0.988 | locus YDL101C, strain DUN1, active compounds read low 0.983 | locus YDL134C, strain PPH21, active compounds read low 0.984 | locus YDL185W, strain tfp1, active compounds read low 0.996 | locus YDL192W, strain arf1, active compounds read low 0.983 | locus YDR001C, strain nth1, active compounds read low 1.02 | locus YDR069C, strain doa4, active compounds read low 1.03 | locus YDR101C, strain arx1, active compounds read low 0.983 | locus YDR137W, strain rgp1, active compounds read low 1.05 | locus YDR150W, strain NUM1, active compounds read low 0.96 | locus YDR159W, strain sac3, active compounds read low 1.01 | locus YDR162C, strain NBP2, active compounds read low 0.985 | locus YDR195W, strain ref2 0.97 | locus YDR297W, strain sur2, active compounds read low 1.01 | locus YDR318W, strain mcm21, active compounds read low 0.996 | locus YDR334W, strain swr1, active compounds read low 1.02 | locus YDR335W, strain msn5, active compounds read low 1.02 | locus YDR363W, strain ESC2, active compounds read low 0.999 | locus YDR388W, active compounds read low 0.989 | locus YDR392W, strain spt3, active compounds read low 1.03 | locus YDR502C, strain sam2, active compounds read low 0.991 | locus YEL003W, strain gim4, active compounds read low 1.01 | locus YEL037C, strain rad23, active compounds read low 1.01 | locus YEL061C, strain CIN8 (second series), active compounds read low 1.02 | locus YEL061C, strain CIN8, active compounds read low 0.977 | locus YER002W, strain NOP16, active compounds read low 1.02 | locus YER015W, strain faa2, active compounds read low 1.01 | locus YER016W, strain bim1, active compounds read low 1.01 | locus YER110C, active compounds read low 0.972 | locus YER111C, strain swi4, active compounds read low 1.03 | locus YER155C, strain BEM2 (second series), active compounds read low 0.996 | locus YER155C, strain BEM2, active compounds read low 1 | locus YER167W, strain BCK2, active compounds read low 1.01 | locus YFR010W, strain ubp6, active compounds read low 1.03 | locus YGL078C, strain dbp3, active compounds read low 0.983 | locus YGL086W, strain mad1, active compounds read low 0.975 | locus YGL167C, strain pmr1, active compounds read low 1.01 | locus YGL173C, strain kem1, active compounds read low 1.04 | locus YGL227W, strain vid30, active compounds read low 1.01 | locus YGL240W, strain doc1, active compounds read low 1.02 | locus YGL248W, strain PDE1, active compounds read low 0.984 | locus YGL253W, strain hxk2, active compounds read low 1.01 | locus YGR078C, strain PAC10, active compounds read low 0.982 | locus YGR135W, strain pre9, active compounds read low 0.994 | locus YGR229C, strain SMI1, active compounds read low 0.996 | locus YGR252W, strain gcn5, active compounds read low 0.882 | locus YHR013C, strain ard1, active compounds read low 1.04 | locus YHR027C, strain rpn1, active compounds read low 1.01 | locus YHR030C, strain SLT2, active compounds read low 0.982 and 1.03 | locus YHR079C, strain IRE1 (second series), active compounds read low 0.994 | locus YHR079C, strain IRE1, active compounds read low 1.03 | locus YHR094C, strain hxt1, active compounds read low 0.995 | locus YHR129C, strain ARP1, active compounds read low 0.997 | locus YHR142W, strain chs7, active compounds read low 1.04 | locus YHR200W, strain rpn10, active compounds read low 0.987 | locus YIL066C, strain RNR3, active compounds read low 0.965 | locus YIL073C, strain SPO22, active compounds read low 1.02 | locus YIL125W, strain kgd1, active compounds read low 0.984 | locus YIR030C, strain dcg1, active compounds read low 0.977 | locus YJL092W, strain hpr5, active compounds read low 1.02 | locus YJL095W, strain BCK1 (second series), active compounds read low 1 | locus YJL095W, strain BCK1, active compounds read low 1.02 and 1.01 | locus YJL115W, strain asf1, active compounds read low 1.02 | locus YJL129C, strain trk1, active compounds read low 1.03 | locus YJL134W, strain LCB3, active compounds read low 0.983 | locus YJL154C, strain vps35, active compounds read low 1.01 | locus YJL164C, strain tpk1, active compounds read low 1.03 | locus YJL166W, strain qcr8, active compounds read low 1.04 | locus YJL168C, strain set2, active compounds read low 0.989 | locus YJL187C, strain SWE1 (second series), active compounds read low 0.978 | locus YJL187C, strain SWE1, active compounds read low 1.01 | locus YJR043C, strain POL32, active compounds read low 1.02 | locus YJR066W, strain TOR1, active compounds read low 0.971
